This is an account of results in PubChem BioAssay (NCATS).

“And” between values parts separate entries of the source, which are not always exact repeats. Equal entries are not always repeated. Records with an inconclusive call do not appear. Some structures have more than one record in an assay (separate samples or runs), and their calls can disagree. The source made the active and inactive calls. The call rests on the fitted dose curve.
Potency means the concentration at half of the fitted maximal effect.

A short description of the first experiment: Primary qHTS to identify inhibitors of SARS-CoV-2 cell entry (AID 1645846). Further: nearly all actives have a fitted effect of over 45% in size. Conditions: SARS-CoV-2 pseudovirus cell entry assay, luminescence; activity change, negative = inhibition: at 57.1 µM (top of the series) unless noted; series mostly up to 57.1 µM. An outline of the steps: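 Inhibition of spike-mediated entry was scored in human ACE2-transfected Expi293F cells. Particles were MLV-pseudotyped with Wuhan-Hu-1 S carrying a 19-aa C-terminal deletion; signal was luciferase after two days, scaled between spike PP and fusion-protein-free PP.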
Take `Fc1ccc([C@@H]2CCNC[C@H]2COc2ccc3c(c2)OCO3)cc1`: the activity change, negative = inhibition is -4.22%. Consider `O=C1c2cccc3c2[C@H](CCC3)CN1[C@@H]1CN2CCC1CC2`, for which the result was inactive. As for `N=C(N)c1ccc(OCCCCCOc2ccc(C(=N)N)cc2)cc1`, the Potency is 15.8 µM (active).

Regarding `Cn1c(=O)c2c(ncn2CC(O)CO)n(C)c1=O` (configuration not stated), the result was inactive and the activity change, negative = inhibition is 4.29%. `O=C1c2c(O)ccc(O)c2C(=O)c2c(NCCNCCO)ccc(NCCNCCO)c21`: the activity change, negative = inhibition is -94.5% and -97.6%.

`CCCN1C[C@H](CSC)C[C@@H]2c3cccc4[nH]cc(c34)C[C@H]21`: the activity change, negative = inhibition was -12.6%. Same read-out and setting: as for `COc1ccc2nc(S(=O)Cc3ncc(C)c(OC)c3C)[nH]c2c1` (configuration not stated), the figure is -4.15%.

Take `CO[C@@]12[C@H](COC(N)=O)C3=C(C(=O)C(C)=C(N)C3=O)N1C[C@@H]1N[C@@H]12`: the Potency was 4.47 µM (active) and the activity change, negative = inhibition is -40.7%. Consider `CC(=O)O[C@]1(C(C)=O)CC[C@H]2[C@@H]3C=C(C)C4=CC(=O)CC[C@]4(C)[C@H]3CC[C@@]21C`, for which the compound was called inactive and the activity change, negative = inhibition was -12.1%. `COc1ccc(OC)c(C(O)CNC(=O)CN)c1` (configuration not stated): the activity change, negative = inhibition was -24%. Consider `CCCC(CCC)C(=O)O`, for which the outcome was inactive and the activity change, negative = inhibition was -12.6%. With `CC(=O)Oc1ccccc1C(=O)Nc1ncc([N+](=O)[O-])s1`, the Potency was 5.62 µM (active) and inactive. For the compound `CC[C@]1(O)C[C@H]2CN(CCc3c([nH]c4ccccc34)[C@@](C(=O)OC)(c3cc4c(cc3OC)N(C=O)[C@H]3[C@@](O)(C(=O)OC)[C@H](OC(C)=O)[C@]5(CC)C=CCN6CC[C@]43[C@@H]65)C2)C1`, the activity change, negative = inhibition was -77.7% and -70.4%. On to `Cn1cnc([N+](=O)[O-])c1Sc1ncnc2nc[nH]c12`, for which the compound was classed as inactive and the activity change, negative = inhibition is -53.9%.

Take `Cc1nc2n(c(=O)c1CCN1CCC(c3noc4cc(F)ccc34)CC1)CCCC2`: the compound was called inactive. Take `COc1cc2c(cc1OC)C(=O)C(CC1CCN(Cc3ccccc3)CC1)C2` (configuration not stated): the activity change, negative = inhibition was -29.7%.

In the case of `COc1cc(Nc2c(C#N)cnc3cc(OCCCN4CCN(C)CC4)c(OC)cc23)c(Cl)cc1Cl`, the Potency was 3.16 µM (active). `COc1ccccc1Oc1c(NS(=O)(=O)c2ccc(C(C)(C)C)cc2)nc(-c2ncccn2)nc1OCCO`: the activity change, negative = inhibition was -16.5%. Still for that read-out and setting: as for `CC1(C)NC(=O)N(c2ccc([N+](=O)[O-])c(C(F)(F)F)c2)C1=O`, the figure is -23.9%. As for `CCC[C@H](N[C@@H](C)C(=O)N1[C@H](C(=O)O)C[C@@H]2CCCC[C@@H]21)C(=O)OCC`, the outcome was inactive. Regarding `CC[C@H](C)C(=O)O[C@H]1C[C@@H](C)C=C2C=C[C@H](C)[C@H](CC[C@@H]3C[C@@H](O)CC(=O)O3)[C@H]21`, the Potency entry is “inactive”. Turning to `CC(=O)[C@]1(O)Cc2c(O)c3c(c(O)c2[C@@H](O[C@H]2C[C@H](N)[C@H](O)[C@H](C)O2)C1)C(=O)c1ccccc1C3=O`, the activity change, negative = inhibition was -91.2% and -93.3%. On to `O=c1c(O)c(-c2ccc(O)c(O)c2)oc2cc(O)cc(O)c12`, for which the compound was classed as inactive and the activity change, negative = inhibition is -12.3%. Consider `Nc1[nH]c(=O)ncc1F`, for which the activity change, negative = inhibition is -21.9% and -13.2%.

`CN1C(=O)CC(C)(c2ccccc2)C1=O` (configuration not stated): the activity change, negative = inhibition was -13.4%.

A short description of another experiment: VSVG counterscreen qHTS to identify inhibitors of SARS-CoV-2 cell entry (AID 1645847). Further: nearly all actives have a fitted effect of over 65% in size. Conditions: VSV-G pseudotyped particle entry, luciferase; series mostly up to 57.2 µM; activity change, negative = inhibition: at the top concentration. The procedure, abridged: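 Luminescence from a luciferase reporter, normalised to bald particle and VSV-G pseudotyped particle wells, is the read-out. Cells are HEK293 expressing human ACE2, exposed to compound 1 h before a 48 h particle infection at 37 °C.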
For orientation: A counterscreen serves to expose hits that act by an unwanted route or on another target.
Regarding `CC(=O)Oc1ccccc1C(=O)Nc1ncc([N+](=O)[O-])s1`, the Potency was 1.08 µM (active). Same read-out and setting: as for `Cc1nc(Nc2ncc(C(=O)Nc3c(C)cccc3Cl)s2)cc(N2CCN(CCO)CC2)n1`, the figure is 3.83 µM (active). Same read-out and setting: for `CC[C@]1(O)C[C@H]2CN(CCc3c([nH]c4ccccc34)[C@@](C(=O)OC)(c3cc4c(cc3OC)N(C=O)[C@H]3[C@@](O)(C(=O)OC)[C@H](OC(C)=O)[C@]5(CC)C=CCN6CC[C@]43[C@@H]65)C2)C1` the value was 0.0171 µM (active). Same read-out and setting: for `Nc1ncn([C@@H]2O[C@H](CO)[C@@H](O)[C@H]2O)c(=O)n1` the value was 19.2 µM (active). Turning to `CC(=O)[C@]1(O)Cc2c(O)c3c(c(O)c2[C@@H](O[C@H]2C[C@H](N)[C@H](O)[C@H](C)O2)C1)C(=O)c1ccccc1C3=O`, the Potency is 0.0857 µM (active). Regarding `CCCCNc1ccc(C(=O)OCCOCCOCCOCCOCCOCCOCCOCCOCCOC)cc1`, the Potency was 21.5 µM (active).
